# High-throughput results (PubChem BioAssay)
# FLuc counter – counter-screen for miR-21 project: firefly luciferase inhibitors or activators; purified FLuc, Km substrates, luminescence inhibition; Potency, µM (doses to about 57.5 µM), inactives show at the top dose activity change, negative = inhibition, usual class: inhibitors; AID 588342; P08659; 6.9% of 360,000 active;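 also: plate controls were vehicle for no effect and reference inhibitor for full effect; nearly all actives have a fitted effect of over 55% in size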
# Target sequence (P08659 whole entry, looked up): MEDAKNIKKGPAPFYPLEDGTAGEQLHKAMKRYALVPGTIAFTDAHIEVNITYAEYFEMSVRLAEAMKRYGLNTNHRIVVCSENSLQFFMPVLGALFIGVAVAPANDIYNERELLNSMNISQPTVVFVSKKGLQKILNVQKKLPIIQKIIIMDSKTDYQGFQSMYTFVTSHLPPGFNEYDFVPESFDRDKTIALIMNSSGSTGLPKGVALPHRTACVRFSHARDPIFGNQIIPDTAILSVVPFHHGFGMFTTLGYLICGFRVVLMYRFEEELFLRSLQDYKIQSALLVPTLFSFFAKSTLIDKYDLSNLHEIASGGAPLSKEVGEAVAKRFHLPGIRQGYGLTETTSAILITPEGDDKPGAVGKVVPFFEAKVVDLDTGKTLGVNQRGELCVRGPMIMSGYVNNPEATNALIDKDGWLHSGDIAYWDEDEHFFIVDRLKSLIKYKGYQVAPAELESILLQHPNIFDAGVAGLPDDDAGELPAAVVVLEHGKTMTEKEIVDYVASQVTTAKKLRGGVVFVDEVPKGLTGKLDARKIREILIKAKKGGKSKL
#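 Purified P. pyralis luciferase, 10 nM final, with Km-level 10 uM D-luciferin and 10 uM ATP in 50 mM Tris acetate pH 7.5, 10 mM Mg acetate, 0.01% Tween-20, 0.05% BSA; 6-point qHTS titration about 60 µM downward; luminescence read.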
# Luc counter – Kinase-Glo luciferase inhibition (counter-screen); 0.28% of 200,000 active; Potency, µM (highest dose often 38.3 µM), without a hit: top-dose activity change, negative = inhibition, usual class: inhibitors; Kinase-Glo luciferase, ATP luminescence, 8 min; also: % is scaled to controls: 0 for no effect and ±100 for the full control effect; nearly all actives have a fitted effect of over 60% in size
#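 Luminescence was the read-out, taken after 8-minute incubation at ambient temperature. Luciferase turned over luciferin with 10 uM ATP in imidazole pH 7.2 buffer containing KCl, MgCl2, Tween 20 and BSA.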
# Rab9 promoter act – Rab9 promoter activation. Huh7 Rab9 promoter-luciferase reporter, luminescence, 24 h. 2.8% of 320,000 active. Potency, µM (doses to about 9.22 µM), for inactives: top-dose activation, negative = inhibition, hits mostly activators; also: % of control where 0% means no effect; nearly all actives have a fitted effect of over 60% in size
#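 Promoter activation is measured as luciferase luminescence in Huh7 cells stably transfected with a Rab9 promoter–luciferase construct, following 24 h compound exposure at 37 °C and 10 min reagent incubation at ambient temperature.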
# NPC1 promoter act – activates the NPC1 promoter. 2.4% of 320,000 active. Huh7 NPC1 promoter luciferase reporter, 24 h. AID 485313. Potency, µM (titrated, usually from 9.22 µM), for the others: top-dose activation, most hits filed as activators; also: % of control where 0% means no effect; nearly all actives have a fitted effect of over 60% in size
#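 Compounds in DMSO were transferred onto Huh7 NPC1-luciferase reporter cells pre-incubated 2 h; after 24 h at 37 °C, Amplite reagent was dispensed and luminescence recorded 10 min later.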
# ELG1 genotox – inducers of genotoxicity in HEK293T ELG1-luciferase cells; HEK293T ELG1-luciferase reporter, luminescence, 16 h; Potency, µM (top dose mostly 46 µM), without a hit: top-dose activity change, positive = activation, hits mostly activators; 1.3% of 330,000 active; AID 504466; also: % of control where 0% means no effect; nearly all actives have a fitted effect of over 60% in size
#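 DMSO vehicle served as control against compound-treated ELG1-luciferase HEK293T cells; exposure lasted 16 hr at 37 °C and 5% CO2, followed by ONE-Glo luminescence detection after 30 min.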
# SMN2 splice enh – SMN2 splice variant enhancement; AID 1458; HEK293 SMN2-luciferase splicing reporter, luminescence, 30-36 h; Potency, µM (series often up to 46.1 µM), for inactives: at the top dose activity change, positive = activation, usual class: activators; 2.8% of 210,000 active; also: % of control where 0% means no effect; nearly all actives have a fitted effect of over 55% in size
#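 HEK293 cells carry an SMN2 […]–luciferase reporter in which exon 7 inclusion puts luciferase in frame. Cells were plated 10-12 h before compound addition, then incubated 30-36 h at 37C. ONE-Glo luminescence was read; sodium butyrate at 4.5 mM final served as control.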
# * = called active by the depositor; ? = inconclusive; / = not tested or not shown; ! = not confirmed by another sample; [ ] = remark or other dose. Only some compounds are listed: those with a hit (about 7.5% of all), similar ones and a draw of the others. Calls follow the shape of the dose curve; as a rule, active = well fitted curve in the direction sought with a large enough effect; inconclusive = small, poorly fitted or top-dose-only effect, or another doubt; inactive = no such curve, though single readings can be large; an effect the other way counts as inactive or inconclusive. Potency is read from the fitted curve at half-maximal effect.
SMILES,FLuc counter,Luc counter,Rab9 promoter act,NPC1 promoter act,ELG1 genotox,SMN2 splice enh
CC(C)N1CC(O)=C(c2nc3ccccc3[nH]2)C1=N,19µM*,-2%,?,16%,?,9%
COc1ccc(/C=C2\N=C(c3ccc(C)cc3)OC2=O)cc1,?,/,4%,-2%,0%,/
Cc1ccc(NC(=O)c2ccc(Cl)cc2Cl)cc1O,8.5µM*,/,?,?,?,/
COc1ccc(CCNC(=O)c2c(C)oc3ncn(C)c(=O)c23)c(OC)c1,-7%,/,/,/,/,/
CC1=NOC(=O)/C1=C\c1ccc(-c2ccc(Br)cc2)o1,8.5µM*,-8%,-3%,-11%,-3%,-41%
Cc1ccc(CN(C(=O)c2csnn2)C(C(=O)NC2CCCC2)c2ccccn2)cc1 (stereo not drawn),-1%,/,-2%,-2%,8%,/
Cc1ccc(-c2cc(C(=O)Nc3ccccc3C)c3ccccc3n2)o1,8.5µM*,-2%,-3%,-6%,1%,1%
c1ccc(CCc2nc3ccccc3[nH]2)cc1,17µM*,-15%,?,?,?,/
O=C(N/N=C1\CCc2ccccc21)c1ccccc1Cl,11µM*,-4%,2.8µM*,2.2µM*,18µM*,10µM*
Cc1cc(C=C2C(=O)c3ccccc3C2=O)c(C)n1-c1ccc(C(=O)O)cc1,19µM*,/,-2%,2%,7%,/
O=C(O)/C=C/C(=O)Nc1ccc(-n2ccc(C(F)(F)F)n2)cc1,-5%,/,-5%,0%,1%,/
CCOC(=O)c1c(C)oc2c1c1c(c3ccccc32)OCN(Cc2cccnc2)C1,27µM*,-3%,5%,3%,15µM*,-73%
Cc1cccc(NC(=O)CCCNC(=O)c2ccc(Cl)cc2)n1,2%,/,1%,-2%,-2%,/
CCCCCSc1nnc(-c2ccc(Br)cc2)o1,12µM*,/,/,/,/,0%
CCOC(=O)c1c(C)oc2c1c(C(c1cccnc1)N1CCN(C)CC1)c(O)c1ccccc12 (stereo not drawn),-3%[2.3 µM],5%,9%,0%,?,/
Cc1ccccc1CNC(=O)c1ccc2[nH]c(C)c(C)c2c1,-16%,/,/,/,/,/
O=C(NCc1ccccc1CN1CCCC1)c1ccc(Cl)c(S(=O)(=O)N2CCCC2)c1,2%,/,-1%,-1%,-4%,/
CCc1oc2ccccc2c1C(=O)c1cc(Br)c(O)c(Br)c1,15µM*!,13%,-5%,-1%,0%,-9%
O=C(O)C=C1CCN(c2ncc(C(F)(F)F)cc2Cl)CC1,19µM*,-2%,?,?,8%,14%
C/C(=N\NC(N)=S)c1ccc[nH]1,/,2%[7.66 µM],/,/,/,0%[9.22 µM]
CCOc1ccc(C(=O)N/N=C/c2ccc(SC)cc2)cc1,-8%,1%,-4%,2%,7%,?
O=C(Nc1cccc(C(=O)N2CCN(c3ccccc3F)CC2)c1)c1nsc2ccccc12,3µM*,/,/,/,/,/
Oc1ccccc1-c1ccn[nH]1,/,/,/,/,3%,/
CCCOc1ccc(-c2c(C(=O)N/N=C(\C)c3ccncc3)nnn2-c2nonc2N)cc1,2%,/,-1%,-1%,-3%,/
CCCCC(=O)Nc1cnc(NC(=O)c2cccs2)cc1C,19µM*,/,2µM*,3.2µM*,?,/
SMILES,FLuc counter,Luc counter,Rab9 promoter act,NPC1 promoter act,ELG1 genotox,SMN2 splice enh
COc1ccc2c(Cl)cc(NC(=S)Nc3ccccc3)nc2c1,/,-1%[7.66 µM],/,/,/,-4%[9.22 µM]
CCOC(=O)c1ccc(N=Cc2c(O)c3ccccc3oc2=O)cc1,?,/,-2%[1.84 µM],-9%,-2%,/
O=C(OCC(=O)c1ccc(Cl)s1)c1ccccn1,7.6µM*,-16%,0%,0%,-1%,5%
CCOc1ccc2nc(NC(=O)Cn3[nH]c(=O)c4ccccc4c3=O)sc2c1,15µM*,/,?,?,?,/
O=C(OCc1nnc(-c2ccccc2)o1)c1cccnc1Cl,?,0%,11%,-3%,10%,5%
C/C(=N\Nc1ccccn1)c1ccc(C#N)cc1,?,2%,4%,1%,1%,-5%
Cc1cccnc1NC(=O)c1nn(C)c2c1CS(=O)(=O)c1ccccc1-2,3%,/,0%,-2%,0%,/
Nc1c(C(=O)NCc2ccc3c(c2)OCO3)nnn1-c1ccc(OC(F)(F)F)cc1,-3%,-1%,11%,7%,1%,-44%
CC1CCc2c(sc(NC(=O)c3ccccc3)c2C(=O)Nc2ccccc2)C1 (stereo not drawn),2%,/,/,/,/,16%
CN1CCCC1CCNc1ccc2oc3ccccc3c(=O)c2c1 (stereo not drawn),4.8µM*,/,-4%,17%,?,/
Nc1ccc2nc(CCCCc3nc4ccccc4[nH]3)[nH]c2c1,4%,/,0%,-10%,-3%,/
O=C(OCC(=O)c1ccc(Cl)s1)c1cnccn1,19µM*,/,8%,-5%,2%,/
Cc1ccc(C(=O)N2CCN(c3ccc(F)cc3)CC2)cc1NC(=O)c1nsc2ccccc12,-4%,/,/,/,/,/
Cc1ccc(N=C2NC(=O)/C(=C/c3cccn3C)S2)cc1C,?,/,?,25%,8%,/
Cc1cccc(NC(=O)/C(C#N)=C/c2cccc([N+](=O)[O-])c2)n1,?,/,-3%,0%,-1%,/
COc1cccc2cc(-c3nc(-c4ccccc4F)no3)c(=O)oc12,0.17µM*,/,/,/,/,/
Cc1cc(C2=NNC(=NC3CC3)SC2)c(C)n1-c1c(C)n(C)n(-c2ccccc2)c1=O,-6%,2%,-12%,6%,-3%,-4%
Cc1ccc(-c2nc3ccccc3s2)cc1NC(=O)c1cc(-n2cnnc2)ccc1Cl,1.5µM*,-2%,5%,-29%,?,4%
CC(=O)c1ccc(NC2OC(C)C(O)C(O)C2O)cc1 (stereo not drawn),0%,-3%,-5%,1%,7%,?
COc1ccc(/C=C2\CCC(C3CCCC3)C2=O)cc1OC (stereo not drawn),11µM*,/,6%,?,?,/
CC(=O)c1ccc(Nc2nc(-c3cccnc3)cs2)cc1,?,/,21%,4%,?,/
Cc1sc2ncnc(SCC(=O)Nc3ccc(S(=O)(=O)N4CCOCC4)cc3)c2c1C,/,/,/,/,-4%,/
CCOC(=O)c1c(C)oc2c1c1c(c3ccccc32)OCN(CCCC(=O)O)C1,19µM*,/,?,?,?,/
COc1ccc(C(=O)N/N=C/c2c(C)[nH]c(=O)[nH]c2=O)cc1,-7%,0%,-1%,6%,0%,-3%
Cc1csc(N/N=C/c2ccccn2)n1,2.1µM*,?,0.45µM*,4%,12µM*,3.5µM*
CCOc1ccc2nc(N3CCC(C(=O)N4CCN(C(=O)c5ccco5)CC4)CC3)sc2c1,13µM*,-4%,20%,7%,1%,-46%
Cc1ccc(CNC(=O)CN2c3cccc4cccc(c34)S2(=O)=O)cc1,15µM*,/,-5%,1%,0%,/
Cc1ccc(/C=N/Nc2ccc(F)cc2F)s1,13µM*,/,?,1.6µM*,?,/
